In PubChem BioAssay (NCI) one finds growth data, which are given here for 37 compounds.

Values joined by “and” are separate entries in the source; they are usually repeats but may differ in a detail not shown here. Equal entries are not always repeated. The panel holds about 83,000 compounds, 20% with a hit somewhere; the sample as a whole holds those more often.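 Activity criterion: percent growth below 10, measured after cells in 96-well plates were exposed to a single compound concentration for 48 hours.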 Active and inactive are the calls of the source.

In the first assay the test system is HOP-62 NSCLC. Kind of assay: NCI-60 one-dose screen, 48 h (100 = growth as untreated, 0 = no growth, -100 = all killed). Conditions: 10 µM. The method, then:
Growth inhibition of the HOP-62 human Non-Small Cell Lung tumor cell line is measured as a screen for anti-cancer activity. Cells are grown in 96 well plates and exposed to the test compound for 48 hours. Compounds are tested at a single concentration, which is 10^-5 M for most compounds. The reported endpoint is percent growth (GI% or GIPRCNT), where numbers from 0 - 100% represent growth inhibition, and numbers from -100% - 0 represent cell death. For example, a value of 40 represents 60% growth inhibition. A value of 0 means no net growth occurred over the course of the experiment. A value of -40 indicates 40% of cells at the beginning of the experiment died by the end of the experiment. A value of -100 means all cells are dead at the end of the experiment.
NCI-60 Human Tumor Cell Lines Screen was performed using the standard one-dose NCI protocol, which is described in more detail at https://dtp.cancer.gov/discovery_development/nci-60/default.htm.
Compounds with GIPRCNT values below 10 were considered active. Activity score was based on GIPRCNT using the following formula: […]
Score is 0 for GIPRCNT values of 100 or above, 50 for GIPRCNT values of 0, and 100 for GIPRCNT values of -100.
Turning to `COc1ccc(Cl)cc1C(=O)NCCc1ccc(S(=O)(=O)NC(=O)NC2CCCCC2)cc1`, the growth is 88.3% (inactive).

On to `CC1(C)OB(c2ccc(Cn3cc(F)c(=O)[nH]c3=O)cc2)OC1(C)C`, for which the growth was 104% (inactive).

Take `Cc1[nH]c(-c2nc3ccccc3[nH]2)c(C)c1C(=O)NC(C)C1CCCCC1` (stereo not given): the growth was 95.5% (inactive).

Staying with this assay, now noted: 10 µM unless noted.
Regarding `O=[N+]([O-])c1ccccc1N(S(=O)(=O)c1ccccc1)S(=O)(=O)c1ccccc1`, the growth is 118% (inactive) and 119% (inactive).

As for `O=C1C2=C(C(=O)c3ccccc31)C(O)(S(=O)(=O)O)C(O)(S(=O)(=O)O)C1N=CC=CC21` (stereo not given), the growth was 42.1% (inactive) and 41.9% (inactive).

For the compound `C=C1C(=O)O[C@H]2[C@H]1CC/C(COC(=O)NC1CCC(O)CC1)=C\CC[C@@]1(C)O[C@@H]21` (stereo not given in full), the growth was 97% (inactive) and 97.4% (inactive).

`N/C(=N\N=C\c1ccc2c(c1)OCO2)N/N=C\c1ccc2c(c1)OCO2`: the growth was 115% (inactive) and 101% (inactive).

Consider `COc1cc2nc(N3CCC[C@@H](NC(=O)C4COc5ccccc5O4)C3)nc(N)c2cc1OC` (stereo not given in full), for which the growth was 107% (inactive) and 102% (inactive).

For `C[N+](C)(C)CN1C(=O)c2ccccc2C1=O`, the growth is 96% (inactive).

In the case of `OC1CCC(Oc2cccc3cnc(Nc4ccc5nc[nH]c5c4)nc23)CC1` (stereo not given), the growth is -24.5% (active) and 5.23% (active).

Regarding `NC(=S)NS(=O)(=O)c1ccc(N)cc1`, the growth was 96.7% (inactive).

Consider `CCN(CC)C(=O)c1cccnc1`, for which the growth is 119% (inactive).

Consider `CCN(CC)CCNc1ccc(C)c2sc3ccccc3c(=O)c12` (tested in a mixture with another compound), for which the growth is 51.4% (inactive) and 51.3% (inactive).

On to `CCN(CC)CCCC(C)N(Cc1ccccc1)CC(O)c1ccc(Cl)cc1` (stereo not given), for which the growth is 97.3% (inactive) and 92.8% (inactive).

As to `CC1=C(/C=C/C(C)=C/C=C/C(C)=C/C=N/NC(=S)NC(=S)N/N=C/C=C(C)/C=C/C=C(C)/C=C/C2=C(C)CCCC2(C)C)C(C)(C)CCC1`, the growth is -7.59% (active).

Regarding `COc1cc(-c2nccc3cc4c(cc23)OCO4)cc(OC)c1OC`, the growth is 38.1% (inactive) and 39.4% (inactive).

With `C#CCN(C)Cc1ccccc1`, the growth was 93.5% (inactive) and 89.6% (inactive).

Consider `Cn1cc(-c2cc3c(Nc4ccc(CC(=O)Nc5cc(C(C)(C)C)on5)cc4)ncnc3[nH]2)cn1`, for which the growth was -11.3% (active) and -15.3% (active).

For the compound `N#C/C(=C/c1c(O)ccc2ccccc12)C(N)=O`, the growth is 81.1% (inactive).

On to `COc1cc(NS(C)(=O)=O)ccc1Nc1c2ccccc2nc2c(C)cccc12`, for which the growth was -17.9% (active) and -32.5% (active).

On to `O=C1OC(Oc2ccc(Br)cc2)(c2ccccc2)c2ccccc21` (stereo not given), for which the growth is 113% (inactive) and 107% (inactive).

Consider `O=C(Cc1cccc2ccccc12)N/N=C/c1ccc2c(c1)CCC2`, for which the growth was 67.1% (inactive).

Turning to `COc1ccc2cc3[n+](cc2c1OC)CCc1cc2c(cc1-3)OCO2`, the growth is 43.9% (inactive) and 85.4% (inactive).

For the compound `S=C(S)N1CCCC1`, the growth was 124% (inactive) and 100% (inactive).

For `Cc1cc(O)c(C(C)C)cc1S(=O)(=O)O` (tested in a mixture with another compound), the growth was 77.5% (inactive) and 33.1% (inactive) and 106% (inactive).

Take `Cn1c(SSc2ccc(-c3cccnc3)n2C)ccc1-c1cccnc1`: the growth was 117% (inactive) and 118% (inactive).

As for `COc1ccccc1/C=N\N=C(N/N=C/c1ccccc1OC)N/N=C/c1ccccc1OC`, the growth is 74.8% (inactive) and 26.9% (inactive).

As to `CC(=O)Nc1ccc(O)cc1`, the growth was 111% (inactive) and 106% (inactive) and 104% (inactive).

In the case of `CC(C)(C)c1ccc(O)c(CNC2CCCCC2)c1`, the growth is 119% (inactive) and 88.9% (inactive).

As for `N#C/C(=C1C=C/C(=N/O)C(Br)=C/1)c1ccccc1`, the growth is 16.3% (inactive).

Take `Nc1nc2ncc(CNc3ccc(C(=O)N[C@@H](CCc4nn[nH]n4)C(=O)O)cc3)nc2c(=O)[nH]1`: the growth was 103% (inactive) and 92.1% (inactive).

Turning to `N#CCCOc1ccccc1`, the growth is 95.3% (inactive).

As for `CN1C(=O)C(N=Nc2ccc([N+](=O)[O-])cc2)SC1=S` (stereo not given), the growth was 41.1% (inactive) and 53.7% (inactive).

For the compound `OC(CSc1ccccc1)CN1CCN(c2cccc(Cl)c2)CC1` (stereo not given), the growth was 107% (inactive) and 102% (inactive).

With `CCN1CCN(CCNc2nccc(-c3c(-c4cccc(O)c4)nc4sccn34)n2)S1(=O)=O`, the growth was 120% (inactive) and 92.2% (inactive).

For `O=C=NC(c1ccccc1)(c1ccccc1)c1ccccc1`, the growth was 143% (inactive).

Regarding `CNc1cc(-c2cccc(OC(F)(F)F)c2)nc2ccc(N3CCCC3)cc12`, the growth is 74.6% (inactive) and 45.7% (inactive) and 33.4% (inactive).

The assay is the same for the next values; noted with them: 50 µM.
As to `CC1(C)OB(c2ccc(Cn3cc(F)c(=O)[nH]c3=O)cc2)OC1(C)C`, the growth was 63.9% (inactive).

The assay is the same for the next values; noted with them: 100 µM.
As for `COc1ccc(Cl)cc1C(=O)NCCc1ccc(S(=O)(=O)NC(=O)NC2CCCCC2)cc1`, the growth is 69.1% (inactive).

Take `Cc1[nH]c(-c2nc3ccccc3[nH]2)c(C)c1C(=O)NC(C)C1CCCCC1` (stereo not given): the growth is -54.4% (active).
